The values below come from PubChem BioAssay (NCATS).

Results filed as inconclusive are left out. Unmarked numbers belong to inactive results. Calls of active or inactive are those of the source. The call rests on the fitted dose curve; in most records, active means well fitted curve in the direction sought with a large enough effect; inconclusive means small, poorly fitted or top-dose-only effect, or another doubt; inactive means no such curve, though single readings can be large; an effect the other way counts as inactive or inconclusive.

The target in experiment [1] is Aldehyde dehydrogenase, mitochondrial (Homo sapiens) (UniProt P05091). Nature of the experiment: qHTS for Inhibitors of the Aldehyde Dehydrogenase Family (ALDH2) Primary screen (AID 2061308).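 Further: plate controls were vehicle for no effect and reference inhibitor for full effect; nearly all actives have a fitted effect of over 55% in size.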
For experiment [2], the target named is Retinaldehyde dehydrogenase 3 (Homo sapiens) (UniProt P47895). Nature of the experiment: qHTS for Inhibitors of the Aldehyde Dehydrogenase Family (ALDH1A3) Primary screen (AID 2061315).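 Further: plate controls were DMSO vehicle for no effect and reference inhibitor for full effect.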

Regarding `Nc1cccc(S(=O)(=O)N2CCN(S(=O)(=O)c3c(F)cccc3F)CC2)c1`, the Potency result in experiment [1] and in experiment [2] was “inactive” throughout.

Turning to `CC(=O)O[C@@](C)(C(=O)/C=C/C(C)(C)O)[C@H]1[C@H](O)C[C@@]2(C)[C@@H]3CC=C4[C@@H](C=C(O)C(=O)C4(C)C)[C@]3(C)C(=O)C[C@]12C`, the Potency result in experiment [1] and in experiment [2] was “inactive” each time.

For the compound `Cc1cc(C)nc(NC(=S)N2CCN(c3cc(C#N)cc(C#N)c3)CC2)c1`, the Potency result in experiment [1] and in experiment [2] was “inactive” each time.

Turning to `CN(C)CCNc1ncnc2ccc(-c3ccc4c(c3)OCO4)cc12`, the Potency entry in experiment [1] and in experiment [2] was “inactive” each time.

On to `O=S1(=O)N=C(Oc2cccc(-c3ccccc3)c2)c2ccccc21`, for which the Potency result in experiment [1] and in experiment [2] was “inactive” in each case.

Regarding `N#Cc1nc(Nc2cccc(Cl)c2)c2ncn(C3CCCC3)c2n1`, the Potency result in experiment [1] and in experiment [2] was “inactive” throughout.

`COc1ccc(OC)c(-c2nnc3n2N=C(c2ccccc2OC)CS3)c1`: the Potency result in experiment [1] and in experiment [2] was “inactive” in each case.

As to `COc1cc(-c2ccc3ncnc(NCc4ccc(C)o4)c3c2)cc(OC)c1OC`, the Potency entry in experiment [1] and in experiment [2] was “inactive” throughout.

For the compound `CC(C)(C)CNc1ncnc2ccc(-c3ccc(CO)o3)cc12`, the Potency result in experiment [1] and in experiment [2] was “inactive” throughout.

Take `CCOC(=O)C1CCN(C(=O)C(C)(C)NC(=O)Nc2cccc(C(=O)OC)c2)CC1`: the Potency result in experiment [1] and in experiment [2] was “inactive” each time.

In the case of `CCOC(=O)c1ccoc1-c1ccc2ncnc(NCCc3cnc[nH]3)c2c1`, the Potency entry in experiment [1] and in experiment [2] was “inactive” each time.

Consider `Cn1cc(C[C@H](C(=O)O)N2C(=O)c3ccc(C(=O)O)cc3C2=O)c2ccccc21`, for which the Potency result in experiment [1] and in experiment [2] was “inactive” in each case.

As to `COc1cnc(-c2ccc(Cn3c(CC(C)(C)C(=O)O)c(SC(C)(C)C)c4cc(OC[C@@H]5Cc6ccccc6N5C(C)=O)ccc43)cc2)nc1`, the Potency result in experiment [1] and in experiment [2] was “inactive” each time.

Consider `O=S(=O)(c1ccc2c(c1)OCCCO2)N1CCN(S(=O)(=O)c2c(F)cccc2F)CC1`, for which the Potency entry in experiment [1] and in experiment [2] was “inactive” throughout.

Consider `Cc1cc(Nc2ncc3cc(-c4c(Cl)cccc4Cl)c(=O)n(C)c3n2)ccc1F`, for which the Potency entry in experiment [1] and in experiment [2] was “inactive” each time.

With `CCOc1ccc(CCNC(=O)c2cnon2)cc1OCC`, the Potency result in experiment [1] and in experiment [2] was “inactive” throughout.

For `Cc1cc(C)nc(NC(=S)N2CCN(c3ccc(C(F)(F)F)cn3)CC2)c1`, the Potency entry in experiment [1] and in experiment [2] was “inactive” each time.

`CC(=O)O[C@H]1C(=O)[C@@]2(C)[C@H]([C@H](OC(=O)c3ccccc3)[C@]3(O)C[C@H](OC(=O)[C@H](O)[C@@H](NC(=O)c4ccccc4)c4ccccc4)C(C)=C1C3(C)C)[C@]1(OC(C)=O)CO[C@@H]1C[C@@H]2O`: the Potency entry in experiment [1] and in experiment [2] was “inactive” in each case.

As for `Cc1ccc(OCCn2c(CCNC(=O)C3CCN(C(=O)OC(C)(C)C)CC3)nc3ccccc32)cc1`, the Potency result in experiment [1] and in experiment [2] was “inactive” throughout.

For the compound `COc1ccc2nc(-c3ccccc3OC)sc2c1`, the Potency result in experiment [1] and in experiment [2] was “inactive” in each case.

As to `COc1ccc(NC(=O)c2[nH]c(C)c(C(C)=O)c2C)cc1S(=O)(=O)Nc1cccc(C#N)c1`, the Potency result in experiment [1] and in experiment [2] was “inactive” in each case.

As to `CCCCNc1nc(C)nc2c1nc(-c1ccccc1)n2C1CCN(Cc2ccccc2)C1` (stereo not drawn), the Potency entry in experiment [1] and in experiment [2] was “inactive” each time.

Consider `CC(C)(C)c1ccc(-c2csc(N3CCC(C(N)=O)CC3)n2)cc1`, for which the Potency result in experiment [1] and in experiment [2] was “inactive” throughout.

`O=C(O)c1ccc(-c2noc(-c3ccccc3C(F)(F)F)n2)cc1`: the Potency result in experiment [1] and in experiment [2] was “inactive” in each case.

In the case of `N#Cc1cccc(-c2csc(N3CCC(C(N)=O)CC3)n2)c1`, the Potency result in experiment [1] and in experiment [2] was “inactive” in each case.

`COc1ccc(-c2nc3ccccc3s2)cc1OC`: the Potency result in experiment [1] and in experiment [2] was “inactive” in each case.

For `Clc1ccccc1-c1ccc2ncnc(NCc3cccnc3)c2c1`, the Potency entry in experiment [1] and in experiment [2] was “inactive” each time.

Regarding `O=C1CCCC2=C1C1(CCSC1)N=C(Nc1nc3ccccc3o1)N2` (stereo not drawn), the Potency entry in experiment [1] and in experiment [2] was “inactive” in each case.

Consider `CCN(CC)CCCCn1c(-c2ccccc2)nc2c(Nc3ccccc3)nc(C)nc21`, for which the Potency entry in experiment [1] and in experiment [2] was “inactive” in each case.

For the compound `COc1ccc(S(=O)(=O)N2CCN(S(=O)(=O)c3c(F)cccc3F)CC2)cc1`, the Potency entry in experiment [1] and in experiment [2] was “inactive” in each case.

As for `O=C(Cc1nnc(CNC(=O)c2ccccc2)s1)Nc1ccc(C(F)(F)F)cc1Cl`, the Potency entry in experiment [1] and in experiment [2] was “inactive” in each case.

For `O=C(Nc1ccc(S(=O)(=O)Nc2nccs2)cc1)C1CCC2(CC1)CC2`, the Potency entry in experiment [1] and in experiment [2] was “inactive” each time.

As to `O=C1CCCC2=C1C(c1[nH]ncc1Cl)NC(=NCc1ccccn1)N2` (stereo not drawn), the Potency entry in experiment [1] and in experiment [2] was “inactive” in each case.

`C=C1C(=O)O[C@@H]2C(OC(=O)/C(C)=C\C)/C(C)=C\C(=O)/C=C(\C)C[C@H](O)[C@@H]12` (stereo partly drawn): the Potency result in experiment [1] and in experiment [2] was “inactive” each time.

On to `CC(=O)O[C@@H]1C[C@]2(C)[C@@]3(CCC4[C@@]5(C)CC[C@H](O[C@@H]6O[C@H](C(=O)O)[C@@H](O)[C@H](O[C@@H]7O[C@H](CO)[C@H](O)[C@H](O)[C@H]7O[C@@H]7O[C@@H](C)[C@H](O)[C@@H](O)[C@H]7O[C@@H]7OC[C@](O)(CO)[C@H]7O)[C@H]6O[C@@H]6O[C@H](CO)[C@H](O)[C@H](O)[C@H]6O)C(C)(C)C5CC[C@]42C)O[C@@H](O)[C@]12C3CC(C)(C)[C@@H](OC(=O)/C=C/c1ccc(O)c(O)c1)[C@@H]2OC(=O)/C=C/c1ccccc1` (stereo partly drawn), for which the activity change, negative = inhibition is 3.11% [at 11.2 µM] in experiment [1] and 17.4% [at 11.2 µM] in experiment [2].

As to `Cc1cc(C)nc(NC(=S)N2CCN(c3ccc4ccccc4n3)CC2)c1`, the Potency result in experiment [1] and in experiment [2] was “inactive” in each case.

Take `Cc1cc(C)nc(NC(=S)N2CCN(c3ccc(Cl)cc3S(C)(=O)=O)CC2)c1`: the Potency result in experiment [1] and in experiment [2] was “inactive” each time.

Regarding `O=C(CNC(=O)c1ccncc1)OC(C(=O)Nc1cc(C(F)(F)F)ccc1Cl)c1ccccc1` (stereo not drawn), the Potency entry in experiment [1] and in experiment [2] was “inactive” each time.

`Cc1cn([C@H]2C[C@H](N[S+](=O)([O-])Cc3ccccc3)[C@@H](CO)O2)c(=O)[nH]c1=O`: the Potency result in experiment [1] and in experiment [2] was “inactive” each time.
